Among all 2,300 compounds or so, about 1,000 (43%) were called active. The set was probably picked from earlier hits. This is one part of the list. Results with a measured potency or affinity are listed apart. Values without a mark were called inactive. No rule for the calls is given here.
Assay: PhoP regulon inhibitor project modified counter assay, GFP fluorescence readout, dose response (AID 1985)
Conditions: S. Typhi, 4 h; series mostly up to 150 µM; inhibition: at the top concentration

Structure (SMILES) | inhibition [%]
CCOC(=O)c1c(C)sc2c1N(C(C)=O)c1cc(Cl)ccc1S2 | -3.33
CCCC1(c2ccccc2)NC(=O)N(CC(=O)Nc2ccccc2C(F)(F)F)C1=O (stereo not given) | 27.4
O=C1C2C3C=CC(CC3)C2C(=O)N1/N=C/c1ccc(O)cc1 (stereo not given) | -1.35
COc1ccc(CNc2nc3ccccc3n2C)c(O)c1 | 16.9
Cn1c(-c2ccc(CN3CCCCC3)o2)nc2ccccc21 | -0.13
CCN(CC)S(=O)(=O)c1ccc(/C(O)=C(\C#N)c2nc3ccccc3n2C)cc1 | -25.9
CCN(CC)CCn1c(NCc2cc(OC)ccc2OC)nc2ccccc21 | -0.33
Cc1cccc(NS(=O)(=O)c2ccc3c(c2)OCCO3)c1 | 1.22
CC1(C)N=C(N)NC(Nc2cccc(Br)c2)=N1 | -11.3
CCN(CC)CC#CC(C)OCOCC#CCOC (stereo not given) | -5.3
CNc1ccc(SC#N)cc1 | 30.1
O=C(CCn1cccc1)Nc1ccc(OC(F)(F)F)cc1 | -1.93
NC1=NC2(CCCCC2)n2c(nc3ccccc32)N1 | -8.01
COc1ccc(NC2=Nc3ccccc3CC2)cc1 | 11.2
Cc1ccc(C(=O)NCC(=O)NCCc2ccc(S(N)(=O)=O)cc2)s1 | 10.8
CCN1C(=O)N/C(=C/c2cc(C)n(Cc3ccccc3)c2C)C1=O | 30.9
N=c1ccccn1CC(O)COc1ccccc1 (stereo not given) | -17.7
Cc1c(Cl)cccc1NC(=O)C1CCN(S(C)(=O)=O)CC1 | -19.9
Cc1ccc(N(C(=O)c2sc(C)nc2C)C(C(=O)NCc2ccco2)c2ccccc2)cc1 (stereo not given) | -2.74
Fc1cccc(Cl)c1CSc1ccc(-c2ccco2)nn1 | -8.68
Cc1cccc(OCC(=O)Nc2nonc2NC(=O)COc2cccc(C)c2)c1 | 18.1
CC(=O)Nc1ccc(NC(=O)CSc2ccc(-c3ccco3)nn2)cc1 | -9.15
COc1ccccc1NC(=O)Cn1c(=O)n(CCc2c[nH]c3ccccc23)c(=O)c2cccnc21 | 2.09
Cc1ccc(C)c(NC(=O)CSc2nnc([C@@H](N)Cc3c[nH]c4ccccc34)o2)c1 | 22.6
CC(C)CC(=O)N1CCN(C(=O)CCC2CCCC2)CC1 | 1.22

Structure (SMILES) | inhibition [%]
CC(C)c1ccc(C2C(C#N)=C(N)Oc3c2oc(CO)cc3=O)cc1 (stereo not given) | 32.6
CNS(=O)(=O)c1cc(OC)ccc1OC | -17.8
C#CC[N+]1(CC#Cc2ccc(C#CC[N+]3(CC#C)CCOCC3)cc2)CCOCC1 | 36
Nc1c(-c2ccccc2)sc2ccc3ccccc3[n+]12 | -6.95
CCc1ccc(Nc2n[n+](-c3ccccc3)c(-c3c(Cl)cccc3Cl)s2)cc1 | 22.9
C(=N\Nc1nc2ccccc2[nH]1)/c1ccc2ncccc2c1 | 22.9
COC(=O)CC1C(=O)NCCN1C(=O)CSc1nc2ccc([N+](=O)[O-])cc2s1 (stereo not given) | -5.58
O=C(O)COc1ccc(/C=C/c2nc3ccc([N+](=O)[O-])cc3s2)cc1 | 24.7
Cc1cccc(NC(=O)c2ccccc2Br)n1 | 7.12
O=C(N/N=C/c1cccnc1)c1ccc([N+](=O)[O-])cc1Cl | 20.2
Cc1cc(=O)n2nc(N3CCCC(C(=O)NC4CCCCC4C)C3)sc2n1 (stereo not given) | -11
COC(=O)c1ccc(Cn2cnc3ccccc3c2=O)cc1 | -24.3
Cc1cccc(S(=O)(=O)c2c(N)n(/N=C/c3ccccc3)c3nc4ccccc4nc23)c1 | -12
N#CCCn1c2ccccc2c2nc3ccccc3nc21 | -14.3
CCCCn1c(NCc2ccccc2NS(=O)(=O)c2ccc(C)cc2)nc2ccccc21 | 0.61
CCCCn1c(NS(=O)(=O)c2ccc(C)cc2)c(S(=O)(=O)c2ccccc2)c2nc3ccccc3nc21 | 16.6
CCOC(=O)CSc1nc(-c2ccccc2)nc2ccccc12 | -13.8
O=S(=O)(Nc1c(S(=O)(=O)c2ccccc2)c2nc3ccccc3nc2n1C1CCCCC1)c1ccccc1 | 10.3
CCC(=O)N(Cc1cc2cc(OC)ccc2[nH]c1=O)c1ccc(C)cc1C | -1.85
O=C(CCS(=O)(=O)c1ccccc1)Nc1ccc2c(c1)C(=O)NC2=O | -8.55
Cc1ccc2nsnc2c1S(=O)(=O)NCc1ccc2c(c1)OCO2 | -19.2
c1cncc(CSc2ccc(-c3cccs3)nn2)c1 | 21.3
c1ccc2c(c1)CCN(c1nc3ccccc3n3cnnc13)C2 | -0.2
COc1ccc2c(c1OC)C(=O)N(c1ccc(C)cc1)C2=O | -3.73
Cc1cc(C(F)F)n2nc(C(=O)Nc3cc(C)on3)nc2n1 | -28.2

Structure (SMILES) | inhibition [%]
Cc1[nH]nc2c1C(C1CC=CCC1)C(C#N)=C(N)O2 (stereo not given) | -24.6
COc1ccc(-n2c3c(cc(C(=O)Nc4cccc(C)n4)c2=O)C(=O)CC(C)(C)C3)cc1 | 8.22
CC1(C)CC(=O)C2=C(C1)N(c1ccc(F)cc1)C(=O)CC2c1ccsc1 (stereo not given) | -3.27
CCc1ccc(NC2=NCCCS2)cc1 | 33.4
CCCCN(C)C(=O)c1ccc(S(=O)(=O)N2CCOCC2)cc1 | -15
CSc1ccc(NC(=O)C(C)N2CCN(C)CC2)cc1 (stereo not given) | 20.9
Cc1cc(C)c2c(=O)[nH]c(SCC(=O)N3CCCCC3)nc2n1 | 12.4
Nc1nc(SCC(=O)Nc2ccc3c(c2)CCC3)n[nH]1 | 24.4
CCCCC(=O)Nc1ccc2c(c1)C(=O)NC2=O | 3.13
CC(C)c1c(O)nc(SCC(=O)N2CCOCC2)[nH]c1=O | 15.7
CCCC1(c2ccccc2)NC(=O)N(CC(=O)Nc2cc(S(=O)(=O)N3CCOCC3)ccc2Cl)C1=O (stereo not given) | -10.2
CN1Cc2ccccc2N(CC(=O)NCc2ccccc2)C1=O | 17.8
O=C(CC1(O)C(=O)Nc2ccc(Br)cc21)c1ccc2c(c1)OCO2 (stereo not given) | -18.1
CCOC(=O)CNC(=O)Cn1c(C)cc2ccccc2c1=O | -9.62
CCn1c(=N)n(CC(=O)c2ccc(OC)cc2)c2ccccc21 | 26
O=C(CN(Cc1ccco1)C(=O)CNS(=O)(=O)c1ccc(Cl)cc1)NCc1ccc(F)cc1 | -0.77
CS(=O)(=O)N(CCc1ccccc1)CC(=O)Nc1ccc2c(c1)OCO2 | -15.3
CCN1CCN(CC(=O)Nc2ccc(C)c(Br)c2)CC1 | 10.2
CCN(CC)CCn1nc(C)nc1-c1ccccc1O | 27.2
Clc1ccc(Nc2nc(C3CC3)cs2)cc1 | 12
c1ccc2oc(-c3ccc(Nc4nc(N5CCCCC5)nc(N5CCOCC5)n4)cc3)nc2c1 | -13.3
CCc1nc(SCC(=O)Nc2ccc(N(C)C)cc2)c2ccccc2n1 | -3.05
Cc1ccc(NC2=NCCCS2)cc1Cl | 38
C/C(=N\Nc1ccc(C)c(Cl)c1)c1cccnc1 | -11.4
Nc1nc(N2CCN(c3ccccn3)CC2)nc2ccccc12 | 1.19
